This is a sample that favours compounds with a hit; in the whole collection about 3.7% have one here.
ClpP mod: qHTS Assay for Activators of ClpP | ATP-dependent Clp protease proteolytic subunit (Bacillus subtilis (strain 168)), P80244 | purified B. subtilis ClpP, FRET peptide cleavage, 20 min | Potency, µM (doses to about 57.5 µM), for inactives: at the top dose activity change, negative = active | 340,000 tested, 1.9% active | AID 651965, 2013; active = well fitted falling curve with a large enough effect; inconclusive = small, poorly fitted or top-dose-only effect; inactive = no such curve, though single readings can be large or run the other way; note: potency is the fitted concentration of half-maximal effect; the source files actives as falling curves though it sought activators and does not explain the sign; nearly all actives have a fitted effect of over 65% in size
Target sequence (P80244 whole entry, looked up): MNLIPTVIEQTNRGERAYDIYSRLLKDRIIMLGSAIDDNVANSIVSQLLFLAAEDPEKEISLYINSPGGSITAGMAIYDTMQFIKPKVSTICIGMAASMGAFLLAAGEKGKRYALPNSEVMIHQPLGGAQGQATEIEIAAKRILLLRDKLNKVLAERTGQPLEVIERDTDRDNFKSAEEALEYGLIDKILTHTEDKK
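Purified B. subtilis ClpP, 10 microg/mL final in Tris/HCl pH8 with KCl, BSA, glycerol and Tween-20, cleaved an Abz/nitrotyrosine-quenched decapeptide. Fluorescence (ex 320, em 430) was read at 0 and 20 min at room temperature. Delta was normalized to 5.8 microM ADEP and DMSO/no-enzyme controls.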
Nrf2 inh: Nrf2 qHTS screen for inhibitors | 360,000 tested, 2.1% active | A549 ARE-Fluc reporter, luciferase luminescence, 18-24 h | Potency, µM (series often up to 46 µM), for inactives: at the highest dose activity change, negative = inhibition, hits mostly inhibitors; note: potency is the fitted concentration of half-maximal effect; % is set by controls: 0 for no effect and ±100 for the full control effect; nearly all actives have a fitted effect of over 60% in size
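Concentration-response testing used A549 ARE_Fluc cells at 5000 cells/well. Following an 18-24 h compound incubation, viability was read by fluorescence (Ex 405/Em 525) and luciferase output by luminescence.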
miR-21 act: qHTS Assay for Modulators of miRNAs and/orActivators of miR-21. HeLa miR-21 FLuc reporter, luciferase, 48 h. Potency, µM (doses to about 38.3 µM), inactives show at the top dose activity change, positive = activation, most hits filed as activators. 340,000 tested, under 10 active. AID 2288, 2010;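 note: % of control where 0% means no effect; miR-21 action dims this reporter so a rising signal means less miR-21 action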
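Using DMEM plus 10% FBS, HeLa miR-21-FLuc cells are incubated with test compounds (final up to about 40uM) for 48 hours; firefly luciferase signal is then imaged following reagent-mediated lysis.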
A549 tox-1: Nrf2 qHTS screen for inhibitors: counterscreen for cytotoxicity; A549 ARE-Fluc cells, CellTiter-Fluor viability, 18-24 h; Potency, µM (doses to about 46 µM), for the others: top-dose activity change, negative = cytotoxicity, actives largely listed as inhibitors; 390,000 tested, 0.16% active; note: potency is the fitted concentration of half-maximal effect; % is set by controls: 0 for no effect and ±100 for the full control effect
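A549 ARE-Fluc cells in 5% FBS OPTI-MEM, 5000 cells/well, rested 2 h then exposed to compounds in concentration-response for 18-24 h at 37 °C. Viability by CellTiter-Fluor fluorescence (Ex 405/Em 525) after 30 min; luciferase luminescence (BugLite, 15 min, RT) read afterwards.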
TCR act: Activators of T cell receptors: qHTS campaign; 330,000 tested, under 10 active; Potency, µM (highest dose often 9.22 µM), for inactives: at the top dose activation of IL-2 secretion, usual class: activators; primary human leukocytes, anti-CD3, IL-2 HTRF, 48 h; AID 504894, 2011; note: % of control where 0% means no effect
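1) Mix primary human leukocytes, a-CD3 beads and compound. 2) Incubate 48 hr. 3) Add HTRF IL-2 reagents (a-IL-2-K, a-IL-2-d2).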
Nrf2 ARE act: qHTS of Nrf2 Activators | 410,000 tested, 0.31% active | Potency, µM (top dose mostly 46.1 µM), inactives show top-dose activation, actives largely listed as activators | AREc32 ARE-luciferase reporter (MCF7-derived line), luminescence, 24 h | AID 624171, 2012; note: potency is the fitted concentration of half-maximal effect; % of control where 0% means no effect; nearly all actives have a fitted effect of over 65% in size
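AREc32 cells carrying an ARE-driven firefly luciferase reporter were seeded at 1000 cells/well in OPTI-MEM with 5% FBS, then exposed to compound for 24 hr at 37 deg C. Luminescence was read with Steady-Glo after 30 min at RT.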
FLuc counter 3: Nrf2 qHTS screen for inhibitors: Purified Fluc Biochemical Counterscreen for Hit Validation | shares compounds with Nrf2 inh | purified firefly luciferase, luminescence inhibition | Potency, µM (highest dose often 57.5 µM), for the others: top-dose activity change, negative = inhibition, most hits filed as inhibitors | 1,400 tested, 4% active; note: potency is the fitted concentration of half-maximal effect; % is set by controls: 0 for no effect and ±100 for the full control effect; nearly all actives have a fitted effect of over 65% in size
Target sequence (P08659 whole entry, looked up): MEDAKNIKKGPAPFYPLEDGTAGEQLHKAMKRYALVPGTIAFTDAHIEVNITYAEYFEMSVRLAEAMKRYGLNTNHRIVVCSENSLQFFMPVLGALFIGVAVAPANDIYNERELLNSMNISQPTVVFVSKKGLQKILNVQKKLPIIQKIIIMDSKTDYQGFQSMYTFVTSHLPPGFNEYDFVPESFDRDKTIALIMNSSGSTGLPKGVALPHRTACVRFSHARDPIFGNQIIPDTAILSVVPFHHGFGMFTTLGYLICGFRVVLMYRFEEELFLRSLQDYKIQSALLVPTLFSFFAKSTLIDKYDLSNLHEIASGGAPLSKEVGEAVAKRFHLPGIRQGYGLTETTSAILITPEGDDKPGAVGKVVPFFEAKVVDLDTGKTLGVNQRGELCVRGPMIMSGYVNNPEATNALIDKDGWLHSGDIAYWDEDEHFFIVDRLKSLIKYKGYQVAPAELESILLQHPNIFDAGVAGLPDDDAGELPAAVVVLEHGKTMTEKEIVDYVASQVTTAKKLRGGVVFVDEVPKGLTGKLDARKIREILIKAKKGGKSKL
A549 tox-2: Nrf2 qHTS screen for inhibitors: A549 ARE-Fluc Cytotoxicity Counterscreen for Hit Validation. shares compounds with Nrf2 inh. A549 ARE-Fluc cells, cytotoxicity counterscreen. Potency, µM (series often up to 46.1 µM), inactives show top-dose activity change, negative = cytotoxicity, actives largely listed as inhibitors. 1,400 tested, 2% active. AID 720523, 2013;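 note: potency is the fitted concentration of half-maximal effect; cells exposed to compounds for 18 to 24 hours; % is set by controls: 0 for no effect and ±100 for the full control effect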
Nrf2 ARE inh: Nrf2 qHTS screen for inhibitors: Nrf2 A549 ARE-Fluc Confirmation Assay for Hit Validation | Potency, µM (highest dose often 46.1 µM), without a hit: top-dose activity change, negative = inhibition, usual class: inhibitors | AID 720524, 2013 | 1,400 tested, 74% active | shares compounds with Nrf2 inh | A549 ARE-firefly luciferase reporter, luminescence; note: potency is the fitted concentration of half-maximal effect; % is set by controls: 0 for no effect and ±100 for the full control effect; nearly all actives have a fitted effect of over 65% in size
Active calls of the source: *; ? = inconclusive; . = not tested or not shown; [ ] = another dose, or the depositor's remark. Unless noted, calls come from the whole dose curve; as a rule, active = well fitted curve in the direction sought with a large enough effect; inconclusive = small, poorly fitted or top-dose-only effect, or another doubt; inactive = no such curve, though single readings can be large; an effect the other way counts as inactive or inconclusive.

SMILES	ClpP mod	Nrf2 inh	miR-21 act	A549 tox-1	TCR act	Nrf2 ARE act	FLuc counter 3	A549 tox-2	Nrf2 ARE inh
O=c1c2cccc3c2c(nn1CN1CCOCC1)-c1ccccc1-3	-11.9%	3.66µM*	-24.9%	-12.6%	.	13.9%	3.1%	-8.8%	8.2µM*
CCOc1ccc(C2=NC(c3ccncc3)=Nc3ccc(C)cc3N2)cc1OCC	-1.2%	-10.1%	1.3%	3.6%	.	4.3%	.	.	.
CC(=NNC(=S)N1CCC1)c1ccccn1	-21.2%	0.13µM*	.	?	-1.9%	?	-17.6%	?	0.651µM*
COCCNC(=O)C1CCN(C(=O)c2cc3sccc3n2Cc2ccc(Cl)cc2)CC1	-0.1%	8.2µM*	?	?	.	0.2%	2.8%	-23.6%	5.8µM*
CNc1ncnc2c1ncn2[C@H]1CN(Cc2ccc(OC)cc2)C[C@@H](CO)O1	-1.3%	.	.	.	.	0.4%[9.22 µM]	.	.	.
Cc1ccnc(NC(=O)CCCOc2cc(=O)n(C)c3ccccc23)c1	-12.2%	4.11µM*	22.9%	?	0.3%	0.0%	-12.4%	?	5.8µM*
CC(=O)N1CCc2cc([N+](=O)[O-])ccc21	-2.6%	11.2%	.	1.2%	-1.9%	-0.1%	.	.	.
NC(=O)c1ccccc1OCC(=O)N1CCC(Cc2ccccc2)CC1	-4.7%	5.17µM*	.	-18.2%	7.8%	0.2%	-13.5%	-1.0%	8.2µM*
Cc1cc2c(s1)c1cnn(Cc3ccc(C#N)cc3)c(=O)c1n2C	.	7.0%	.	-3.4%	.	.	.	.	.
CCN(CC)c1ccc2nc3c4ccccc4c(=O)cc-3oc2c1	0.9%	?	-58.0%	-11.2%	2.3%	0.5%	.	.	.
COc1cccc(CN(C)C(=O)CNC(=O)c2ccc(-c3ccccc3)cc2)c1OC	.	4.61µM*	24.6%	-20.5%	2.1%	-0.4%	-23.7%	-10.8%	.
Cc1nc2ccccn2c1C(=O)NC1CCCc2ccccc21 (centres undefined)	-19.8%	1.64µM*	14.1%	3.3%	1.8%	1.8%	-0.3%	-7.0%	4.61µM*
CCCn1c(NC(=O)c2cccc(S(=O)(=O)N3CCCC3)c2)nc2ccccc21	?	7.31µM*	?	?	7.1%	-2.3%	-13.2%	?	7.31µM*
Cc1cccc(NC(=O)Cn2cc(C(=O)C3CCCCC3)c3ccccc32)c1C	-4.1%	5.8µM*	26.5%	-23.5%	.	-0.2%	-5.4%	-19.0%	5.8µM*
COc1cccc(-c2ccc(SCC(=O)NC3CCCCC3)nn2)c1	0.7%	5.1%	-4.9%	-5.7%	5.2%	0.2%	.	.	.
COc1ccc(CCN(C)C(=O)Cc2ccc(-c3ccccc3)cc2)cc1OC	.	5.8µM*	13.5%	-0.8%	5.0%	2.6%	-0.2%	-2.2%	18.4µM*
CCC(C)NC(=O)C1CCN(C(=O)c2cc3sccc3n2Cc2ccc(Cl)cc2)CC1 (centres undefined)	-2.3%	2.31µM*	?	?	.	-1.2%	1.1%	?	6.51µM*
O=C(Nc1cccc(F)c1)C1CCN(S(=O)(=O)c2cccc3nsnc23)CC1	-1.5%	0.0082µM*	4.8%	-16.0%	.	1.0%	0.8%	-5.9%	-27.1%
CN(C)c1ccc(/C=C/c2ccnc3c(Cl)cccc23)cc1	-1.5%	.	.	.	.	.	.	.	.
O=C(NCc1ccccc1Br)c1cnc2sc(N3CCCCCC3)nn2c1=O	?	21.1%	-0.8%	-4.9%	.	0.5%	.	.	.
COc1ccccc1NS(=O)(=O)c1ccc2c(c1)NC(=O)C(C)S2 (centres undefined)	0.0%	0.0%	17.0%	-16.7%	2.7%	4.4%	.	.	.
c1ccc(-n2ncc3c(NC4CCCC4)ncnc32)cc1	-17.6%	.	23.7%	1.1%	.	3.8%	.	.	.
NC(=O)c1ccc(NC(=O)C#Cc2ccccc2)cc1	.	4.61µM*	16.3%	-17.7%	1.6%	?	?	?	5.8µM*
CC(C)CC(=NNC(=O)c1ccncc1)c1cc(Cl)ccc1O	-0.5%	6.51µM*	.	?	-1.3%	0.3%	1.2%	-1.5%	6.51µM*
CC(Oc1ccccc1)C(=O)Nc1ccc(C(N)=O)cc1 (centres undefined)	-11.5%	.	-10.5%	10.3%	-4.2%	0.2%	.	.	.
SMILES	ClpP mod	Nrf2 inh	miR-21 act	A549 tox-1	TCR act	Nrf2 ARE act	FLuc counter 3	A549 tox-2	Nrf2 ARE inh
CCC(C)CN1C(=O)CN(S(C)(=O)=O)CC1(C)C(=O)NC(C)C (centres undefined)	-1.4%	.	.	.	.	.	.	.	.
CC1CC(C)C[N+](=C2C=C(N3CCCC3)CC(C)(C)C2)C1 (centres undefined)	-4.6%	5.17µM*	?	?	-7.1%	-0.2%	-3.3%	-27.9%	.
CCN(CC)c1ccc(C(=C2C=CC(=[N+](CC)CC)C=C2)c2ccccc2)cc1	-7.6%	1.3µM*	.	9.2µM*	4.8%	-3.4%	21.3µM*	6.51µM*	0.731µM*
CCC(CC)C(=O)Nc1ccc(Sc2ccc([N+](=O)[O-])cc2)cc1	-2.2%	3.66µM*	?	?	-3.2%	4.5%	0.6%	-10.4%	18.4µM*
CCN1C[C@@H]2[C@@H]3C(=O)N(Cc4ccccc4)C(=O)[C@@H]3[C@](C)(C(=O)OC)N2C1=NC	-0.6%	22.3%	.	-2.0%	-7.7%[46.1 µM]	-0.6%	.	.	.
Cc1cc(C)c(NC(=O)C(=O)NCC(c2cccnc2)N2CCN(Cc3ccccc3)CC2)c(C)c1 (centres undefined)	-0.3%	-12.8%	-16.2%	3.3%	.	-0.1%	.	.	.
CCCc1ccc(-c2ccc(/C=C/C(=O)O)cc2)nc1	?	0.0366µM*	?	-0.2%	0.5%[46.1 µM]	-2.7%	0.269µM*	-3.8%	0.058µM*
Fc1ccccc1-c1nc(N2CCCCC2)c2ccccc2n1	-10.4%	2.4%	-3.9%	2.0%	-0.4%[46.1 µM]	3.5%	.	.	.
O=S(=O)(c1ccc(C2CCCCC2)cc1)N1CCN(c2cc(Cl)ccc2Cl)CC1	0.3%	0.0%	-1.6%	1.6%	.	-2.1%	.	.	.
